The values that follow come from PubChem BioAssay AID1823 (The Scripps Research Institute Molecular Screening Center, 2009).

About 70 (0.4%) of roughly 16,000 compounds were called active. For the sample, actives were picked, then their nearest neighbours and some compounds at random. Unmarked numbers belong to inactive results. No stated cut-off is given here; in the data, active means inhibition above about 75%; inactive means the rest.

A short description of this assay: counter-screen for Nox1 inhibitors: inhibitors of luminol chemiluminescence (AID 1823). To be noted: HRP/luminol/H2O2 chemiluminescence counterscreen; at 6.7 µM; stronger effect = higher value.
As to `O=S(=O)(Oc1cccc(C(F)(F)F)c1)c1cc(S(=O)(=O)c2ccccc2)cs1`, the inhibition was 3.95%.

For the molecule `O=C(Nc1ccccc1C(=O)NCc1c(F)cccc1Cl)c1ccccc1Cl`, the inhibition was 4.86%.

As for `Cn1nccc1NC(=O)CC(CC(=O)O)c1ccccc1` (stereo not given), the inhibition is -2.7%.

Regarding `CN(Cc1nnc(-c2ccc3ccccc3c2)o1)c1nnc(C(F)(F)F)s1`, the inhibition is -4.66%.

Regarding `O=c1[nH]/c(=C/c2ccc(OC(F)(F)F)cc2)c(=O)[nH]/c1=C/c1ccc(OC(F)(F)F)cc1`, the inhibition was 0.16%.

Consider `Cc1c(C)c(C)c(CSC(=N)CC#N)c(C)c1C`, for which the inhibition is -1.01%.

As for `CCCc1nc(N)ncc1C(=O)OCC`, the inhibition is -1.66%.

Take `CC(=O)NC12CC3(C)CC(C)(CC(C)(C3)C1)C2`: the inhibition was 2.16%.

As to `COC(=O)c1sccc1NC(=S)Nc1ccc(C)cc1`, the inhibition was -25.1%.

With `CCOC(=O)NC(=O)/C(=C/NC(C)C)C(=O)OCC`, the inhibition is 2.4%.

As to `CO/N=C(/C)c1ccc2c(c1)CCO2`, the inhibition was -0.06%.

`COC(=O)c1c(C(=O)OC)c2n(c1C)CCS2`: the inhibition was -2.55%.

In the case of `O=C(Cn1nnc2ccccc21)NCCSCc1ccco1`, the inhibition was -2.68%.

As to `Cc1nc(-c2ccc(NC(=O)COCC(=O)O)cc2)cs1`, the inhibition was 21.6%.

As to `Cn1cccc1-c1n[nH]c(=S)n1-c1ccc(Cl)cc1Cl`, the inhibition is 2.46%.

As to `CCOC(=O)c1c(-c2ccco2)csc1NC(=O)Nc1ccc(Cl)cc1`, the inhibition is 3.19%.

For the molecule `O=[N+]([O-])c1cc(C(F)(F)F)ccc1OCCO`, the inhibition is -3.63%.

Take `COCn1nnc2ccccc21`: the inhibition is 0.3%.

In the case of `O=C(O)CSC(SCC(=O)O)c1ccc2c(c1)OCO2`, the inhibition is 0.02%.

Consider `CCCCCCCN=C(C)c1ccccc1O`, for which the inhibition was -3.37%.

As to `CC(C)(C)C(=O)NNC(=O)c1ccc(Oc2ccc(C3SCCS3)cc2)o1`, the inhibition was -19.4%.

With `CCc1cccc(C)c1N(C(C)=O)C1=NCCC(=O)S1`, the inhibition was -4.86%.

For `COC(=O)C(C#N)c1ccc(C(F)(F)F)cc1[N+](=O)[O-]` (stereo not given), the inhibition is 4.34%.

For `CC(=O)c1cc([N+](=O)[O-])c(NC2CCCCC2)s1`, the inhibition is 3.91%.

Take `N#C/C(=C\C=C\c1ccccc1)c1nc2ccccc2[nH]1`: the inhibition is 2.56%.

On to `CCc1ccc(S(=O)(=O)Nc2ccc(C)c(NS(C)(=O)=O)c2)cc1`, for which the inhibition is 6.77%.

Regarding `CC1=NCCNC(C)=C1N1CCOCC1`, the inhibition was -0.98%.

For the molecule `CC(C)(C)NC(=O)[C@@H]1C[C@@H]2CCCC[C@@H]2CN1C(=O)c1ccno1`, the inhibition was -0.12%.

Turning to `O=C(CSC(=S)N1CCCCC1)c1c(F)cccc1F`, the inhibition is 26.8%.

Take `COc1ccc(CCNC(=O)c2ccccc2-c2ccccc2C(=O)O)cc1OC`: the inhibition is -7.76%.

For `NNC(=O)c1cc(OCC(F)(F)F)nc(OCC(F)(F)F)c1`, the inhibition was 9.46%.

On to `CC(C)S(=O)(=O)/C(C#N)=C/NN1CCOCC1`, for which the inhibition was 41%.

For `Cc1nc(C(F)(F)F)ccc1C(=O)NC1CCCc2ccccc21` (stereo not given), the inhibition is 3.59%.

For `CSc1nsc(SC)c1C(=O)Nc1cc(C(F)(F)F)cc(C(F)(F)F)c1`, the inhibition was 1.1%.

Consider `CC(C)(C)c1ccc(NC(=O)c2ccco2)c(NC(=O)C(Cl)(Cl)Cl)c1`, for which the inhibition is -4.94%.

Consider `c1ccc(-c2nsc(N3CCNCC3)n2)cc1`, for which the inhibition was -5%.

With `O=C(NNC(=S)Nc1ccc(S(=O)(=O)N2CCCCC2)cc1)c1ccncc1`, the inhibition is 12.6%.

For `N#CCSc1ccc2ccccc2c1`, the inhibition was -1.43%.

Take `O=c1c2cc(-c3ccccc3)sc2nc2n1N=C(c1cccs1)CS2`: the inhibition was -0.02%.

Regarding `N#CCCSc1sc(=S)sc1SCCC#N`, the inhibition is 3.43%.

As for `CS(=O)(=O)c1ccc(C(=O)Nc2cccc(Cl)c2)cc1`, the inhibition was 2.61%.

On to `CCOC(=O)C(NC(=O)c1ccco1)(Nc1cc(C)ccn1)C(F)(F)F` (stereo not given), for which the inhibition was -2.71%.

As for `Cc1cc(/C(N)=N/OC(=O)c2cccs2)c(-c2ccccc2)o1`, the inhibition was -4.79%.

For `O=C(Nc1ccccc1-c1ccccc1)c1cccs1`, the inhibition was 0.86%.

Take `Oc1c(Cl)c(Cl)c(Cl)c2ccccc12`: the inhibition was 4.73%.

For `CC(C)(C)NC(=O)N/N=C/c1[nH]ncc1Br`, the inhibition was -2.94%.

As to `CSc1cccc(NC(=O)C(=O)NCCc2ccccn2)c1`, the inhibition is 3.62%.

For the molecule `O=C(CCN1CCN(C(c2ccccc2)c2ccccc2)CC1)c1ccccc1`, the inhibition was -3.01%.

Consider `COC(=O)/C=C/c1cn(C2OCC(CO)C2O)c(=O)[nH]c1=O` (stereo not given), for which the inhibition was -0.07%.

On to `Cc1cc(C)nc(NC(=S)c2ccc(NC(=O)/C=C/C(=O)O)cc2)n1`, for which the inhibition is -2.67%.

As to `Cc1c(N/N=C(\C#N)c2nc3ccccc3[nH]2)c(=O)n(-c2ccccc2)n1C`, the inhibition is 7.97%.

As for `CCOC(=O)c1c(C)nn(-c2ncccc2NC(=O)Nc2cccc(Cl)c2Cl)c1C`, the inhibition is -3.12%.

Turning to `C/C(=N\NC(N)=S)c1ccncc1`, the inhibition is 15%.

Turning to `O=C(O)C1CC2CC1CCC2O` (stereo not given), the inhibition is -5.03%.

With `Cc1ccc(Oc2c(C)[nH]c(=S)[nH]c2=O)cc1`, the inhibition is -0.85%.

As for `CSc1sc(NC(=O)N2CCOCC2)c(-c2ccc(Cl)cc2)c1C#N`, the inhibition is 3.63%.

Take `COc1ccc2cc(/C(C)=N/OC(=O)Nc3ccccc3)ccc2c1`: the inhibition is -18.6%.

With `N#Cc1ccc(Oc2ccc(Cl)cc2)c([N+](=O)[O-])c1`, the inhibition is -1.59%.

For the molecule `O=C(Nc1ccc(Cl)cc1)c1csc(COc2ccc3nonc3c2)n1`, the inhibition is 3.82%.

On to `O=C(Nc1ccccc1N1CCOCC1)C1CCN(c2nccc(C(F)(F)F)n2)CC1`, for which the inhibition was -1.03%.

Turning to `CCOC(=O)c1c(NC(=S)NC)sc2c1CCCC2`, the inhibition was 97.7% (active).

For `Cc1[nH]c2ccccc2c1Sc1ccc(Cl)cc1`, the inhibition is -11.5%.

As for `Cn1nnnc1SCC(=O)Nc1ccc(OC(F)(F)F)cc1`, the inhibition was -2.01%.

Turning to `CCOC(=O)Cn1cc(Cl)ccc1=O`, the inhibition is -6.12%.

On to `O=C(NCc1cccnc1)Nc1cccc(NC(=O)NCc2cccnc2)c1F`, for which the inhibition is 1.8%.
